Measured values: PubChem BioAssay (NCATS)
Inconclusive results are not listed. The source made the active and inactive calls. Unless noted, the call rests on the fitted dose curve; in most records, active means well fitted inhibition curve with a large enough effect; inconclusive means small, poorly fitted or top-dose-only effect; inactive means no such curve, though single readings can be large or run the other way.

How the values were obtained:
[1] = qHTS assay for measurement of the activity of small molecule inhibitors on Zika virus induced Caspase-3 activity in human iPSC derived neural progenitor cells (hNPCs) (AID 1224857); further: nearly all actives have a fitted effect of over 65% in size
Outline: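 hNPCs seeded 350 cells/well, cultured 16–20 h; compounds added 1 h before ZIKV (2 FFU/cell), 37 C 6 h. Caspase-Glo 3/7 luminescence after 30 min RT; % inhibition from induction scaled to uninfected (0%) and infected (100%) wells.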

[2] = qHTS assay for measurement of the activity of small molecule inhibitors on Zika virus induced Caspase-3 activity in human astrocytoma cells (AID 1224859)
Outline: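 Luminescence read-out (Caspase-Glo 3/7, 30 min RT) of caspase activity in SNB-19 cells infected 6 h with ZIKV, 2 FFU/cell, after 1 h compound pretreatment; % inhibition from induction normalised to uninfected (0%) and infected (100%) wells.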

[3] = Natriuretic polypeptide receptor (hNpr1) antagonism - Pilot counterscreen GloSensor control cell line (AID 1347045; calls by dose curve; further: series mostly up to about 38 µM)
Outline: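 HEK293 cGMP GloSensor cells preloaded 2 h with 2% GloSensor reagent, then compound 30 min before baseline luminescence read. Stimulated with 50 uM sodium nitroprusside, 20 min at room temperature, then read again; counterscreen for Npr1 antagonism.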

[4] = target: Atrial natriuretic peptide receptor 1 (Homo sapiens) (UniProt P16066); assay: Natriuretic polypeptide receptor (hNpr1) antagonism - Pilot screen (AID 1347049; calls by dose curve;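 further: agonist-evoked cGMP luminescence read 20 min after hNppA addition; series mostly up to about 58 µM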)
Atrial natriuretic peptide receptor 1 (Homo sapiens), sequence (P16066 whole entry, looked up): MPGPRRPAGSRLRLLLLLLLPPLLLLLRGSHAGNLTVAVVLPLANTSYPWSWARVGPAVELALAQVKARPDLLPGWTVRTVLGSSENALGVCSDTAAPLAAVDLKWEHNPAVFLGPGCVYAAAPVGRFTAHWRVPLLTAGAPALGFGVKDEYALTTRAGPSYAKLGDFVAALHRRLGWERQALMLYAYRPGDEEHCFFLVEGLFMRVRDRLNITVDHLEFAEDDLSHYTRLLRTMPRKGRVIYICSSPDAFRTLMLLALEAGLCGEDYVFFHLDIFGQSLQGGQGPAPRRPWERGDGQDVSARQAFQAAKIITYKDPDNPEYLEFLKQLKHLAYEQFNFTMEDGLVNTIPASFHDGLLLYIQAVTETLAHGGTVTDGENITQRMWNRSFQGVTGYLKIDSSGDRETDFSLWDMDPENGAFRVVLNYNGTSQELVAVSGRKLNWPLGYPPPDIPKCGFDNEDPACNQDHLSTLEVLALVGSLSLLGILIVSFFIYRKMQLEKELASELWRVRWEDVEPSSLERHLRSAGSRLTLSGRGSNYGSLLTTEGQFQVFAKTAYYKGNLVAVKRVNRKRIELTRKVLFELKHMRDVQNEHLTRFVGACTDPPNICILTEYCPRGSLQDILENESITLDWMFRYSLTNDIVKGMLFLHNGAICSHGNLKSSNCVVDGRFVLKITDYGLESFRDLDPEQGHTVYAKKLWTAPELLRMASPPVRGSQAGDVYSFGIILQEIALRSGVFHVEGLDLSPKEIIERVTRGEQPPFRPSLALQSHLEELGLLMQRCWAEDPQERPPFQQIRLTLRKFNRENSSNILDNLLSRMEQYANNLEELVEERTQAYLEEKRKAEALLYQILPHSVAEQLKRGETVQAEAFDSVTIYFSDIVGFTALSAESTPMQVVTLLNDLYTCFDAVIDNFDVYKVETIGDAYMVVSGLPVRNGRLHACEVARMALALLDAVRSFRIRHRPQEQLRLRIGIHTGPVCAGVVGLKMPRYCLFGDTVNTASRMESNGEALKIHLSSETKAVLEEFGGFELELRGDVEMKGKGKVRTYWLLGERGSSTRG
Outline: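 Readout is cGMP-driven firefly luciferase luminescence in HEK293 cells carrying hNpr1 and a PDE5-domain GloSensor, read before and 20 min after 0.1 nM hNppA stimulation. Cells had 2% substrate reagent for 2 h and test compound for 30 min.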

[5] = target: Atrial natriuretic peptide receptor 2 (Homo sapiens) (UniProt P20594); assay: Natriuretic polypeptide receptor (hNpr2) antagonism - Pilot subtype selectivity assay (AID 1347050; calls by dose curve)
Atrial natriuretic peptide receptor 2 (Homo sapiens), sequence (P20594 whole entry, looked up): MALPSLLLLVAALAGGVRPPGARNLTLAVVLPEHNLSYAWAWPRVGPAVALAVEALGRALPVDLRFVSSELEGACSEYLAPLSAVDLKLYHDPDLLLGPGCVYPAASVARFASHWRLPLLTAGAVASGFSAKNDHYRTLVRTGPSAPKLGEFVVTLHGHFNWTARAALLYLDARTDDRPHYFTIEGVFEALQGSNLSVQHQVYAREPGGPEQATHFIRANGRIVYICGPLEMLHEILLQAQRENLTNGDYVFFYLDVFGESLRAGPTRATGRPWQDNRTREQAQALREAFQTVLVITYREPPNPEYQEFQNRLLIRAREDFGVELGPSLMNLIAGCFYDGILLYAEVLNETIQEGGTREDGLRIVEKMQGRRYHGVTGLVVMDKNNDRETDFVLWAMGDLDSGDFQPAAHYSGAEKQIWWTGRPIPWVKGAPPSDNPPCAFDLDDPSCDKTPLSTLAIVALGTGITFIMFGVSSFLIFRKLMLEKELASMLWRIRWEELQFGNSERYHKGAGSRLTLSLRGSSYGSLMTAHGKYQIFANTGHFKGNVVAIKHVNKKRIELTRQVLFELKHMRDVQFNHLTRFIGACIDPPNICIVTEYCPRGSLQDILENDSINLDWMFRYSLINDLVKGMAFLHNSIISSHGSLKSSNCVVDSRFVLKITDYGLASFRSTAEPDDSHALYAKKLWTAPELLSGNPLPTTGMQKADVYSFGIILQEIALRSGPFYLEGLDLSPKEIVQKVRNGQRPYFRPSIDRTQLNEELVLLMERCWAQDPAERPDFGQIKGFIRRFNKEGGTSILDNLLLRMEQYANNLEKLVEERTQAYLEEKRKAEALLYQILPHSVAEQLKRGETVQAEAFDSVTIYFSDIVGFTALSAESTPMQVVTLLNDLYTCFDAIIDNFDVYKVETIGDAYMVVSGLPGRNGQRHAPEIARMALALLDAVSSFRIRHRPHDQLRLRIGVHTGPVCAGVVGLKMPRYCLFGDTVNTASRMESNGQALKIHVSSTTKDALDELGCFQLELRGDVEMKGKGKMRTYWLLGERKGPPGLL
Outline: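 Pilot selectivity screen against hNpr2: HEK293 cGMP-sensor cells are treated with LOPAC1280 compounds, then with hNppC peptide at 1 nM final. The cGMP-driven luminescence change over 20 min at room temperature is the read-out.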

[6] = NS1 protein of Zika virus - qHTS assay to identify small molecule inhibitors in human HEK 293 cells (AID 1347053); further: series mostly up to about 46 µM; nearly all actives have a fitted effect of over 55% in size
Outline: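 Following 20 h seeding, HEK 293 cells took compound, then 1 h later ZIKV MR766 (MOI = 0.5). Incubation ran 24 h at 37 C before TR-FRET detection of NS1; a drop in signal indicates inhibition.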

[7] = target: T1, Tyrosine-protein phosphatase non-receptor type substrate 1 (Homo sapiens) + Leukocyte surface antigen CD47 (Homo sapiens) (UniProt P78324+Q08722); assay: CD47-SIRPalpha protein protein interaction - LANCE assay qHTS validation (AID 1347057; active means well fitted curve in the direction sought with a large enough effect in the signal ratio, with a control signal flat, not every such curve was filed as active; the % refers to the signal ratio; further: series mostly up to about 38 µM)
T1 sequence (P78324 whole entry, looked up): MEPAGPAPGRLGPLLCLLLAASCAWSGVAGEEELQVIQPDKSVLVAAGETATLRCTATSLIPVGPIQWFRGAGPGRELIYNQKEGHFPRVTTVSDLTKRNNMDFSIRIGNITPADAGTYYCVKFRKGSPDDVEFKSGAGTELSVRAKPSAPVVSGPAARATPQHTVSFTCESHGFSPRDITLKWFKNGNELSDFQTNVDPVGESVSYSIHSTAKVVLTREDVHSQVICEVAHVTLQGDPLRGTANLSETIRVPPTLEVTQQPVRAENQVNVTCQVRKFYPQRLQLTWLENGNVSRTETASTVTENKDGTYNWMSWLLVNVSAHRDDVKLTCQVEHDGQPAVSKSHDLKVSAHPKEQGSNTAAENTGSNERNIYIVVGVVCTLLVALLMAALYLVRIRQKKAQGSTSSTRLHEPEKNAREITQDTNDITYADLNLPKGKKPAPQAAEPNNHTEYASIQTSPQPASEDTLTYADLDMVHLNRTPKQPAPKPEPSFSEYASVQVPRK
T1 sequence (Q08722 whole entry, looked up): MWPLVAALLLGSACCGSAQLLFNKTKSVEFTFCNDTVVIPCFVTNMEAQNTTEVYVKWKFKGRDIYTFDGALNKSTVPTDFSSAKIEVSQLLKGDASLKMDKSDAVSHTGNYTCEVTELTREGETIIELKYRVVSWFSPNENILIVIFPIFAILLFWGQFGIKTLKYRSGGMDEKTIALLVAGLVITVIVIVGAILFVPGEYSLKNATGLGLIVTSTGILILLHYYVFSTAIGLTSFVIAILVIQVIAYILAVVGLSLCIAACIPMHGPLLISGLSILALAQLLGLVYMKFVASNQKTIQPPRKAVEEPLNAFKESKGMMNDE
Outline: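 First, His-tagged CD47 and Eu-labelled anti-His antibody met the compound for 30 min; next, site-specifically biotinylated SIRPalpha was added for 30 min; finally streptavidin-APC was added before reading the TR-FRET ratio.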

[8] = target: T1, Tyrosine-protein phosphatase non-receptor type substrate 1 (Homo sapiens) + Leukocyte surface antigen CD47 (Homo sapiens); assay: CD47-SIRPalpha protein protein interaction - HTRF assay qHTS validation (AID 1347058; active means well fitted curve in the direction sought with a large enough effect in the signal ratio, not every such curve was filed as active; the % refers to the signal ratio;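 further: recombinant soluble extracellular CD47 with His tag and biotinylated SIRPalpha domains; series mostly up to about 38 µM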)
Outline: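 TR-FRET read (Ch1/Ch2 ratio) of soluble extracellular CD47 and Avi-biotinylated SIRPalpha domains in PBS pH 7.4 with 0.05% IGEPAL; 7-point compound titration. Sequential 30 min room-temperature steps; non-biotinylated SIRPalpha as control inhibitor.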

Measured: Potency

Cc1[nH]c2ccc(O)cc2c1CCN
inactive: [1] | [2] | [3] | [4] | [5] | [6] | [7] | [8]

CCCN1CCc2cccc3c2[C@H]1Cc1ccc(O)c(O)c1-3
inactive: [1] | [2] | [3] | [4] | [5]

CC(N)[C@H](O)c1ccc(O)c(O)c1 (some centres undefined)
inactive: [1] | [2] | [3] | [4] | [5] | [6] | [7]

N=C(N)c1ccc(CS(=O)(=O)F)cc1
inactive: [1] | [2] | [3] | [4] | [5] | [6] | [7] | [8]

COc1ccc2c(c1)C13CCCCC1C(C2)N(C)CC3 (centres undefined)
inactive: [1] | [2] | [3] | [4] | [5] | [6] | [7]

Nc1ncnc2c1ncn2[C@@H]1O[C@H](COP(=O)(O)CP(=O)(O)OP(=O)(O)O)C(O)[C@H]1O (some centres undefined)
inactive: [1]

CC(N)Cc1c[nH]c2ccc(OCc3cccs3)cc12 (centres undefined)
inactive: [1] | [2] | [3] | [4] | [5] | [6] | [7] | [8]

CCCN(CCC)C1CCc2cccc(O)c2C1 (centres undefined)
inactive: [1] | [2] | [3] | [4] | [5] | [6] | [7] | [8]

C[N+]1(C)CCC(OC(=O)C(c2ccccc2)c2ccccc2)CC1
inactive: [1]

CC(N)c1cccc(Cl)c1Cl (centres undefined)
inactive: [1] | [2] | [3] | [4] | [5] | [6] | [7] | [8]

OC1CCCCC1N1CCC(c2ccccc2)CC1 (centres undefined)
inactive: [1] | [2] | [3] | [4] | [5] | [6] | [7] | [8]

O=[N+]([O-])c1ccc2nc(N3CCNCC3)ccc2c1
inactive: [1] | [2] | [3] | [4] | [5] | [6] | [7]

CCN1C[C@@]2(COC)C3[C@@H](OC)C4[C@H]1C3([C@@H]1C[C@@]3(O)[C@H](OC(=O)c5ccccc5)[C@@H]1[C@]4(OC(C)=O)[C@@H](O)[C@@H]3OC)[C@H](OC)C[C@H]2O
inactive: [1]

CN1CCC(c2c[nH]c3ccc(O)cc23)CC1
inactive: [1] | [2] | [3] | [4] | [5] | [6] | [7]

CC(C)(C)c1o[nH]c(=O)c1CC(N)C(=O)O (centres undefined)
inactive: [1] | [2] | [3] | [4] | [5] | [6] | [7] | [8]

O=S1(=O)N(CCN2CC=C(c3c[nH]c4cc(F)ccc34)CC2)c2cccc3c2N1CCC3
inactive: [1] | [2] | [3] | [4] | [5] | [6] | [7]

NC(=O)c1ccc(OCC(O)CN2CC=C(c3ccc(F)cc3)CC2)cc1 (centres undefined)
inactive: [1] | [2] | [3] | [4] | [5] | [6] | [7] | [8]

CC(C)(O)[C@@H]1[C@H]2OC(=O)[C@@H]1[C@]1(O)C[C@H]3O[C@]34C(=O)O[C@H]2[C@]14C (tested in a mixture with another compound)
inactive: [1]

c1ccc2cc(CC3=NCCN3)ccc2c1
inactive: [1] | [2] | [3] | [4] | [5] | [6] | [7] | [8]

C[C@H](Cc1ccc2c(c1)OC(C(=O)O)(C(=O)O)O2)NC[C@H](O)c1cccc(Cl)c1
inactive: [1] | [2] | [3] | [4] | [5] | [6] | [7] | [8]

CN1CCc2cccc(Cl)c2CC1
inactive: [1] | [2] | [3] | [4] | [5] | [6] | [7]

Clc1ccc(N2CC3CCC(C2)N3)nn1
inactive: [1] | [2] | [3] | [4] | [5] | [6] | [7] | [8]

CCNC(=O)[C@H]1O[C@@H](n2cnc3c(N)ncnc32)[C@H](O)C1O (some centres undefined)
inactive: [1]

CC1OC1P(=O)(O)O (centres undefined)
inactive: [1]

COc1ccc2[nH]cc(CCN)c2c1
inactive: [1] | [2] | [3] | [4] | [5] | [6] | [7] | [8]

CCN(CC)c1ncnc2c1ncn2[C@@H]1O[C@H](COP(=O)(O)OP(=O)(O)C(Br)(Br)P(=O)(O)O)[C@@H](O)[C@H]1O
inactive: [1]

c1ccc2c(N3CCNCC3)cccc2c1
inactive: [1] | [2] | [3] | [4] | [5] | [6] | [7] | [8]

CC(C)NP(=O)(NC(C)C)OP(=O)(NC(C)C)NC(C)C
inactive: [1] | [2] | [3] | [4] | [5] | [6] | [7] | [8]

CCOC(=O)c1ncn2c1[C@@H]1CCCN1C(=O)c1cc(OC)ccc1-2
inactive: [1] | [2] | [3] | [4] | [5] | [6] | [7] | [8]

COc1ccc2[nH]c3c(c2c1)CCNC3
inactive: [1] | [2] | [3] | [4] | [5] | [6] | [7]

NCCc1c[nH]c2ccc(C(N)=O)cc12
inactive: [1] | [2] | [3] | [4] | [5] | [6] | [7] | [8]
